Assay results: the OligoGym collection

The sequences below were run against ZBTB9 (assay: pooled miR-30 sensor sort-seq; sequence = guide strand). Conditions: shRNA.
Further: reference of the scale not given here.

| Sequence | sensor-assay potency score (higher = more potent) |
| --- | --- |
| TTTAAGTAACTGCAAGTCCCAC | -0.539 |
| TTGAGTTTCCACATCTGCCAGG | -0.504 |
| TAACACTGCTTTATGAGCCCTA | -0.401 |
| TGAGCACTGATCTACTACCTGC | -0.24 |
| TCGGCTTCAATGACACTCGGTA | -0.397 |
| TAATTCTCTAAGAATTTCTGAG | -0.361 |
| TAAAACATTTACCACTGTCTTT | -1.1 |
| TTTCTGAGCACTGATCTACTAC | -0.637 |
| TTAAGCTGTAAATCAAATGTAT | -0.457 |
| TTAATGTAGAAGATTTTGGGGG | -0.261 |
| TTTTGCTCTAACTCTTCTCTCA | -0.273 |
| TAAATAATTGAAAATCTGGTTT | -0.887 |

Each sequence was assayed against ZC3H13 in the same assay as above. Conditions: shRNA.

| Sequence | sensor-assay potency score (higher = more potent) |
| --- | --- |
| TTGATCTAACCACTTCTGGTGA | -0.291 |
| TATTCCAACATCATCCTCTTTC | 0.216 |
| TAGACTTTCTTAGAGAAGGTGA | 0.611 |
| TTTTGATCTAACCACTTCTGGT | -0.785 |
| TTCTCGGATCTCTTCTCGCTTT | -0.478 |
| TTGGATTCCTATCTTCTCGGAT | 0.12 |
| TTGAACTCTCTTTCCTTTCTGG | 0.745 |
| TTGAGGTCGTACAACTTGGCTC | -0.282 |
| TTGTTCTTCATTCTTTCTCTAA | -0.618 |
| TTCATTTCTATAGCGCTTCTTT | -0.352 |
| TATAATTGCTGCTATAACCTTT | -0.316 |
| TTTCAGGATAGCTACTTCGAGT | -1.23 |

These sequences were tested against ZDHHC14 in the same assay as above. Conditions: shRNA.

| Sequence | sensor-assay potency score (higher = more potent) |
| --- | --- |
| TTACAGAAGAACTTGTTTCTTC | 0.472 |
| TTGATGATGACTTCTTTGGTTC | -0.541 |
| TTTGCGATATCTATTTGCCTTT | -0.604 |
| TTTGTTGTCTGGTTGGAGCTGA | 0.539 |
| TTACCTCTTTTATTTGACCAGG | -0.803 |
| TTGCAGTCTGGCCACAAGCGTC | -1.44 |
| TAGTAGCATAACACATAAGTGC | -0.719 |
| TTGGTCGCACATGTCACTCTGT | 0.506 |
| TTGGAGCTGATCAAGTAGGTGT | 0.206 |
| TTAGGAATCCTGTTTGCTGTGA | 0.039 |

Each sequence was assayed against ZDHHC20 in the same assay as above. Conditions: shRNA.

| Sequence | sensor-assay potency score (higher = more potent) |
| --- | --- |
| TTCTTCAGCTCCATTCTCCAGC | -0.419 |
| TATAGATAGGTAAAGCTCTTGC | -0.117 |
| TTTCTTGTTGTCTTTCTTGGCT | -0.0932 |
| TTTTGCACGTGTATCTGTCAGT | -0.551 |
| TTATAAAGTACTCTAAAACTGT | -0.589 |
